Bioassay records: PubChem BioAssay, National Center for Advancing Translational Sciences (NCATS)
HPGD block – HPGD (human) dehydrogenase inhibition; P15428; purified HPGD, NADH fluorescence kinetic, PGE2 substrate; Potency, µM, hits mostly inhibitors; hit rate 4.3% among 150,000; AID 894; active means well fitted inhibition curve with a large enough effect, not every such curve was filed as active; inconclusive means small, poorly fitted or top-dose-only effect, or another doubt; inactive means no such curve, though single readings can be large or run the other way
Target sequence (P15428 whole entry, looked up): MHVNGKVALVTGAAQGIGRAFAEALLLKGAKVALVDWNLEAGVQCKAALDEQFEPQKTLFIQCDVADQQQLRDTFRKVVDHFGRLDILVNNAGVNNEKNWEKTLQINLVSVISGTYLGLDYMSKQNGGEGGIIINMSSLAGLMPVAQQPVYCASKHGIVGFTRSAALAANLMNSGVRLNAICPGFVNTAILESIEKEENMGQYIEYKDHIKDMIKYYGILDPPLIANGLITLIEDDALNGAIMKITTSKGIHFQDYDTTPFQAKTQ
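20 nM HPGD preincubated 15 min at room temperature with compound in 50 mM Tris-HCl pH 8, 0.01% Tween 20. Started with 1 mM NAD+ and 30 uM prostaglandin E2; NADH fluorescence (360/450 nm) read 5 times over 30-s intervals, last minus first.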
HTT ATP protect – Huntington cell model cytoprotection by ATP luminescence; hit rate 0.14% among 230,000; Potency, µM (titrated, usually from 56.4 µM), actives largely listed as activators; PC12 HTT-Q103 induced, cytoprotection, ATP luminescence, 40 h; AID 1471; further: nearly all actives have a fitted effect of over 45% in size
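Compounds added alongside 100 nM tebufenozide, which induces toxic Q103 huntingtin exon 1-GFP in stable PC12 cells; surviving cells quantified by luminescent ATP measurement. Medium: phenol red-free DMEM, 5% equine and 5% calf serum.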
ALDH1A1 inh – ALDH1A1 (human) enzyme inhibition. P00352. Purified ALDH1A1, NADH fluorescence, propionaldehyde substrate. Potency, µM (series often up to 75.3 µM), hits mostly inhibitors. hit rate 7.3% among 220,000; active means well fitted inhibition curve with a large enough effect, not every such curve was filed as active; inconclusive means small, poorly fitted or top-dose-only effect, or another doubt; inactive means no such curve, though single readings can be large or run the other way
IMPase Li inh – IMPase inhibition in cells with lithium potentiation | CHO-M1 cells, IP1 TR-FRET (IP-One), carbachol + lithium | Potency, µM (series often up to 59.4 µM), hits mostly inhibitors | AID 1457 | hit rate 0.35% among 210,000;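 further: IP1 builds up when IMPase is blocked and the TR-FRET signal falls; nearly all actives have a fitted effect of over 50% in size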
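Concentration–response in CHO-M1 cells, lithium-potentiated; 30 min at 37C. IP1 detected by competitive TR-FRET after 10 min lysis at RT. Hill-fitted AC50.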
IMPase cell inh – cell-permeable inhibitors of inositol monophosphatase (IMPase) | P97697 | CHO-M1 cells, IP1 accumulation, HTRF TR-FRET ratio | inhibition (IP1 accumulation), % at 46.1 µM | 120,000 tested, under 10 active; active means well fitted curve in the direction sought with a large enough effect in the signal ratio, not every such curve was filed as active; inconclusive means small, poorly fitted or top-dose-only effect, or a change in a side signal; inactive means no such curve, though single readings can be large or run the other way; the % refers to the signal ratio;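 further: cells stimulated with carbachol in lithium chloride buffer; higher means more IMPase inhibition seen as more IP1 and lower FRET ratio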
Target sequence (P97697 whole entry, looked up): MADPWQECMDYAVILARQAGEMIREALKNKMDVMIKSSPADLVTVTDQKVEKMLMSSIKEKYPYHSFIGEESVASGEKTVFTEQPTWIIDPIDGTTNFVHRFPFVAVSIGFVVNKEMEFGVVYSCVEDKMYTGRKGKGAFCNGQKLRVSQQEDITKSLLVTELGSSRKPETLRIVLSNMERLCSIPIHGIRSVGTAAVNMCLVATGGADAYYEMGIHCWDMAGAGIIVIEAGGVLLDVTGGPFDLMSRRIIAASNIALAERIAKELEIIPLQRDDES
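The IP-One HTRF competitive assay in carbachol-stimulated CHO-M1 cells quantifies cellular IP1. Compounds spanned up to 46 uM final, and activity is expressed as AC50 from concentration-response fits of the ratio and donor data.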
HTT aggregate – inhibitors of mutant huntingtin aggregate formation in PC12 cells; PC12 HttQ103-GFP aggregates, Acumen cytometry, 40 h; Potency, µM (top dose mostly 46.1 µM), usual class: inhibitors; hit rate 1.1% among 220,000; further: nearly all actives have a fitted effect of over 60% in size
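Aggregate formation scored by laser-scanning cytometer (488 excitation, 500–530 emission) in lysed PC12 cells expressing Q103-GFP after 100 nM tebufenozide induction; library tested in dose series, with ATPLite reagent added in the multiplex.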
Each line names hits and unclear results; the compound was inactive in the other large screens; ! = not active in a repeat. The list is not random: actives were taken first. Their share in the collection is about 9.4%. Unless noted, the call rests on the fitted dose curve; in most records, active means well fitted curve in the direction sought with a large enough effect; inconclusive means small, poorly fitted or top-dose-only effect, or another doubt; inactive means no such curve, though single readings can be large; an effect the other way counts as inactive or inconclusive.

CCc1ccc[n+](-c2[nH]c(=O)sc2/C=N/N=C(\N)[O-])c1	none (no result: HPGD block, ALDH1A1 inh, IMPase Li inh, IMPase cell inh)
CCc1nc2nc(C)cc(Nc3ccc(OC)cc3)n2n1	none (no result: HPGD block, HTT ATP protect, ALDH1A1 inh, IMPase Li inh, HTT aggregate)
COC(=O)[C@@]1(Cc2ccc(OC)cc2)[C@H]2c3cc(C(=O)N(C)C)n(Cc4nc5ccccc5[nH]4)c3C[C@H]2CN1C(=O)c1ccccc1	ALDH1A1 inh inconclusive (no result: IMPase cell inh, HTT aggregate)
CCOc1cc(OCC)c(C(=O)CCC(=O)O)cc1OCC	none (no result: HPGD block, ALDH1A1 inh, IMPase Li inh, IMPase cell inh)
COc1ccc(CNC(=O)c2cnc(C)cn2)cc1	HPGD block 25µM, ALDH1A1 inh inconclusive
Cc1cccc2cc(C#N)c(SCC(=O)NNC(=O)Cc3ccccc3)nc12	IMPase Li inh inconclusive
NC(=O)c1c(N)sc2c1CCCCC2	HPGD block inconclusive, ALDH1A1 inh 14µM
Cc1ccc2[nH]c3c(c2c1)CN(C(=O)CN1CCN(C(=O)c2ccco2)CC1)CC3	none (no result: HPGD block, ALDH1A1 inh, IMPase Li inh, IMPase cell inh)
C/C=C/C1Oc2ccc(OC)cc2N2C(=O)C(C)C(OCOC)C12 (stereo not drawn)	none (no result: HPGD block, IMPase Li inh, IMPase cell inh, HTT aggregate)
COc1ccc(-c2cc(C(F)F)nn2-c2ccc(S(N)(=O)=O)cc2)cc1F	HTT ATP protect 8.9µM (no result: IMPase cell inh)
COc1ccc(C(=O)c2c(C)c3ccccc3n2CC(O)CNC(C)C)cc1 (stereo not drawn)	ALDH1A1 inh inconclusive, HTT aggregate 22µM (no result: HTT ATP protect, IMPase cell inh)
O=C(OCCCCN1C(=O)c2ccccc2C1=O)c1n[nH]c2ccccc12	HPGD block 32µM
Cc1onc(-c2ccccc2)c1C(=O)NC(=S)NNC(=O)c1cccnc1	ALDH1A1 inh inconclusive (no result: HTT ATP protect, IMPase cell inh)
COc1ccc(OC)c(N=c2ssnc2Cl)c1	HPGD block 3.2µM, ALDH1A1 inh 1.6µM
Cc1sc(NC(=O)C2CCCCC2C(=O)O)c(C(N)=O)c1-c1ccccc1 (stereo not drawn)	none
CCCc1c(O)nc(SC2CC(=O)N(c3ccc(OC)cc3)C2=O)[nH]c1=O (stereo not drawn)	none (no result: HPGD block, ALDH1A1 inh, IMPase Li inh, IMPase cell inh)
CCOC(=O)c1c(NC(=O)CSc2nc3ccccc3c(=O)n2-c2ccc(F)cc2)sc(C(C)=O)c1C	none (no result: IMPase cell inh)
CC(=O)NCCC(=O)NCc1ccc(F)cc1	none
O=C(Nc1ccc(Cc2ccncc2)cc1)c1ccc(S(=O)(=O)N2CCCC2)cc1	ALDH1A1 inh 14µM, HTT aggregate 11µM (no result: HPGD block, HTT ATP protect, IMPase cell inh)
CCCc1c(C(=O)NNc2ccc(C)cc2)cnn1-c1ccccc1	ALDH1A1 inh 14µM (no result: HPGD block, IMPase Li inh, IMPase cell inh)
CS(=O)(=O)N(CC(=O)Nc1cc(Cl)ccc1Cl)c1ccccc1Cl	none
COc1ccc(Nc2ncnc3ccc([N+](=O)[O-])cc23)c(OC)c1	ALDH1A1 inh inconclusive, HTT aggregate inconclusive (no result: HPGD block, IMPase cell inh)
C=CCNc1nnc(SC2CC(=O)N(c3ccc(OC)cc3)C2=O)s1 (stereo not drawn)	HPGD block inconclusive, ALDH1A1 inh 2µM, HTT aggregate inconclusive
COc1cccc(-n2nnnc2SCC(=O)Nc2ccc(C(C)=O)cc2)c1	IMPase cell inh inconclusive
CN(Cc1ccccc1)C(=O)CCC(=O)N(C)Cc1ccccc1	none
O=C(C1CCN(c2nnnn2-c2ccccc2)CC1)N1CCN(c2ccccc2)CC1	ALDH1A1 inh 10µM
CCOC(=O)c1c(NC(=O)CSc2ncn[nH]2)sc(C)c1C	ALDH1A1 inh 25µM
CCOc1cc(/C=C2/SC(=S)NC2=O)ccc1OC(=O)c1ccco1	ALDH1A1 inh 8.9µM, HTT aggregate 14µM (no result: HPGD block, IMPase cell inh)
c1ccc(-c2ccc(C3=Nn4c(Cn5nnc6ccccc65)nnc4SC3)cc2)cc1	HPGD block 18µM, ALDH1A1 inh 28µM
CCN(CC)S(=O)(=O)c1ccc(N2CCOCC2)c(NC(=O)C(C)(C)C)c1	none (no result: HPGD block, ALDH1A1 inh, IMPase Li inh, IMPase cell inh)
CCOc1ccccc1OCc1nn2c(COc3ccccc3)nnc2s1	HPGD block 11.2µM, ALDH1A1 inh 7.94µM
O=S(=O)(NCC(c1cccnc1)N1CCOCC1)c1ccccc1 (stereo not drawn)	ALDH1A1 inh 25µM (no result: HPGD block, IMPase cell inh)
Cc1ccc(NC(=O)C(=O)NCCCN2CCOCC2)cc1C	none (no result: HPGD block, HTT ATP protect, ALDH1A1 inh, IMPase Li inh, HTT aggregate)
O=C(O)c1cc(N=Nc2ccc([N+](=O)[O-])cc2)ccc1O	ALDH1A1 inh 22µM! (no result: IMPase cell inh, HTT aggregate)
N#CC1=C(SCC(=O)Nc2ccccc2)NC(=O)CC1c1ccc(O)cc1 (stereo not drawn)	ALDH1A1 inh inconclusive
CCOC(=O)c1ccc(NC(=O)Cn2cc(C(=O)C3CC3)c3ccccc32)cc1	none (no result: HPGD block, HTT ATP protect, ALDH1A1 inh, IMPase Li inh, HTT aggregate)
CN(C)c1ccc(-c2cncnc2NCCc2cnc[nH]2)cc1	ALDH1A1 inh inconclusive (no result: HPGD block, IMPase cell inh, HTT aggregate)
CN(C)c1ccc(C2N3CC4(C)CN2CC(C)(C3)C4O)cc1 (stereo not drawn)	ALDH1A1 inh 0.89µM
Cc1cccc(Cn2cnc3c(nnn3Cc3ccc(Cl)cc3)c2=O)c1	HPGD block 13µM
CC(C)NC(=O)c1ccc(C2SCC(=O)N2Cc2ccccc2)cc1 (stereo not drawn)	HPGD block 3.2µM
Cc1cccc(Nc2nc(-c3c(C)nc4ccccn34)cs2)c1	ALDH1A1 inh inconclusive, HTT aggregate 11µM
CC1CCN(S(=O)(=O)c2cccc(C(=O)N(Cc3ccccc3)c3ccccn3)c2)CC1	HTT aggregate 11µM (no result: HPGD block, IMPase cell inh)
c1ccc(OCc2nn3c(Cn4cnc5ccccc54)nnc3s2)cc1	HPGD block 11µM, ALDH1A1 inh 19µM
Cn1cccc1Cc1nnc(SCC(=O)Nc2ccccc2)n1-c1ccc(F)cc1	ALDH1A1 inh inconclusive
